Experimental data as given in PubChem BioAssay AID1259309 (ICCB-Longwood Screening Facility, Harvard Medical School, 2017).
Where “and” joins values, the source holds several entries; their conditions need not be identical. Equal entries are not always repeated. Out of some 330,000 compounds screened, about 1,800 (0.55%) were called active. No stated cut-off is given here; in the data, active means growth inhibition above about 68%; inactive means the rest. The sample as a whole holds a higher share of actives than the screen did. Some compounds were tested as several samples or in several runs, with calls that do not always agree.

Experiment: growth inhibition of ugtP-null S. aureus, primary screen, RN4220 ugtP deletion, OD600 (AID 1259309);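 further: plate controls were untreated wells for no effect and antibiotic for full effect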
Details: 16 h, stronger effect = higher value

SMILES | growth inhibition
O=C(NC(=S)Nc1ccc(S(=O)(=O)Nc2ncccn2)cc1)c1cccc(Br)c1 | -8.14% (inactive)
Fc1ccc(-c2ccc(C=Nn3cnnc3)o2)cc1 | 3.75% (inactive)
Cc1cccc(NC(=O)c2ccc([N+](=O)[O-])o2)c1 | 21.9% (inactive)
Cc1ccc(S(=O)(=O)N=Cc2ccco2)cc1 | 4.28% (inactive)
CC1=NOC(=O)C1=Cc1ccc(-c2ccc(Cl)c(C(=O)O)c2)o1 | 2.05% (inactive)
O=C(Nc1ccc2ccccc2c1)Nc1ccc2snnc2c1 | 94.2% (active)
COc1ccc(NC(=O)ON=Cc2ccc(Br)cc2)cc1 | 4.87% (inactive)
Cc1cccc(OCC(=O)NC2CC(C)(C)NC(C)(C)C2)c1 | -2.79% (inactive)
CC(=O)c1ccc(NC(=S)NC(=O)CC(C)C)cc1 | 29.6% (inactive)
COc1ccc(C(=O)NC(=S)Nc2ccccc2N2CCN(S(C)(=O)=O)CC2)cc1OC | -0.518% (inactive)
N#CC(=NNc1cc(Cl)cc(Cl)c1)c1nnc2n1CCCCC2 | -12% (inactive)
CC[C@@H](C)[C@@H]1CN([C@@H](C)CN2CCC[C@H]2CN2C(N)=NC[C@H]2C(C)C)C(=N)N1CCc1ccc(Cl)c(Cl)c1 | 100% (active)
COCCN=C1NC(c2cccc(C(F)(F)F)c2)C(C(=O)OC)=C(C)N1Cc1ccccc1 (stereo not given) | -23% (inactive)
CC(=NNC(=O)c1c(C)nc2ccccn12)c1ccccc1F | 6.04% (inactive)
CC(C)=CCc1ccc(O)c(=O)cc1C(C)C | -4.82% (inactive)
CCCC12CN3CCN(CC(C3)C1=NNC(=O)Nc1ccccc1)C2 | 1.17% (inactive)
Cn1c2ccccc2c2nnc(NN=Cc3ccc(O)cc3)nc21 | 3.8% (inactive)
C=CCn1c(N=Cc2ccc(OC)cc2)nc2ccccc21 | 7.61% (inactive)
CNC(=O)CCCCC(=O)NN=Cc1ccc(Cl)cc1Cl | -1.21% (inactive)
O=[N+]([O-])c1cc(C=NNC(=Nc2ccccn2)c2ccccn2)ccc1O | 66.8% (inactive)
CCCn1c(=O)c(C(=O)NN=Cc2ccc(F)cc2)c(O)c2ccccc21 | 101% (active)
CC(C)(C)OC(=O)NC(Cc1ccccc1)C(=O)NC(CO)C(O)C1CC1C(=O)NC1CC1 (stereo not given) | -0.531% (inactive)
Cc1c(CCO)sc[n+]1CC(=O)OC12CC3CC(CC(C3)C1)C2 | 7.76% (inactive)

SMILES | growth inhibition
O=C(CN1CCCCCC1)Nc1ccc(Br)cc1[N+](=O)[O-] | 5.98% (inactive)
OCCC1CC(O)C(O)[C@@]2(CCCc3ccccc3O2)O1 (stereo not given in full) | -2.74% (inactive) and 36.1% (inactive) and 95.4% (active)
CC(C)C(=NNc1ccccc1[N+](=O)[O-])c1ccccc1 | 42.3% (inactive)
Cc1ccc2nc(NN=Cc3ccccc3C#N)nc(-c3ccccc3)c2c1 | 11.2% (inactive)
COc1ccc(C=NNC(=O)c2cccc3ccccc23)c(OC)c1OC | 7.75% (inactive)
CC=C(C)C(=O)Nc1cccc(C2=NOC3(C2)CC(C(N)=O)N(C(=O)c2ccc(OC)cc2)C3)c1 (stereo not given) | 0.227% (inactive)
CCCCCN1CC(O)=C(c2ccccc2)C1=N | 2.59% (inactive)
CC(=O)NC(Cc1ccccc1)C(=O)NC1CCN(c2ncccc2[N+](=O)[O-])CC1 (stereo not given) | 7.02% (inactive)
CC1CN(C(C)CO)C(=O)Cc2cc(NC(=O)CCC(F)(F)F)ccc2OC1CN(C)S(=O)(=O)c1ccc(Cl)cc1 (stereo not given) | 4.94% (inactive)
CC(Cc1ccccc1)=NNC(=O)CNC(=O)Cc1ccccc1 | 2.62% (inactive)
Cc1nonc1NC(=O)CSc1nc2ccccc2cc1C#N | -7.53% (inactive)
COC(=O)c1ccccc1-c1ccc(C=NNc2nc(N3CCCC3)nc(N3CCCC3)n2)o1 | -8.43% (inactive)
Oc1ccccc1C=NNc1cccc2cccnc12 | 83% (active)
COc1ccc(OC)c(C=NNC(=O)c2ccc(-c3ccccc3)cc2)c1 | 1.81% (inactive)
CCCCCCCCCCCCN1CC(=CC(=O)OCC)c2cc(C(F)(F)F)ccc2S1(=O)=O | 2.79% (inactive)
CC(C)NC(=O)CC(=O)NN=Cc1c(F)cccc1Cl | -1.54% (inactive)
CC(C)=CCc1c(O)c(CC=C(C)C)c2occ(-c3ccc(O)cc3)c(=O)c2c1O | 98.5% (active)
CCCCCn1c(=O)c(C(=O)NCc2ccccc2)c(O)c2ccccc21 | 44.1% (inactive)
Cc1ccccc1N/C(SCc1ccc(Cl)cc1)=C(/C#N)C(N)=O | 84.4% (active)
CC(=O)Nc1ccc(C(=O)NN=CC2CC3C=CC2C3)cc1 (stereo not given) | 9.12% (inactive)
CCc1ccc2c(c1)C(=O)C[C@]1(CCCC(C)C1)O2 (stereo not given in full) | 5.31% (inactive)
CC(=O)c1cnc(-c2ccccc2)s1 | -8.03% (inactive)
CCN(CC)c1ccc(C=NNC(=O)c2c[nH]c3ccccc23)cc1 | -5.72% (inactive)

SMILES | growth inhibition
COc1cccc(-c2nnc(NC(=O)c3ccc(S(=O)(=O)N(CC(C)C)CC(C)C)cc3)o2)c1 | 100% (active)
CCC(=O)N(C)CCc1cc2c(c(OC)c1C=NNC(=O)c1ccccc1O)OCO2 | 9.87% (inactive)
COc1ccc(C2NC(=O)c3ccccc3N2)cc1 (stereo not given) | 6.04% (inactive)
COc1ccc(C(=O)Nc2cccc(/C=C(/CCC(=O)O)c3nc4ccccc4s3)c2)cc1 | -2.4% (inactive)
O=C(c1cccc([N+](=O)[O-])c1)N1CCN(Cc2ccccc2)CC1 | 9.07% (inactive)
Cc1nc2cc(NC(=O)CSc3nc4c(C)cccc4cc3C#N)ccc2s1 | 96.5% (active)
CSc1ccc(C2=CC(=O)CC(c3ccc(F)cc3)C2)cc1 (stereo not given) | -1.01% (inactive)
Oc1ccccc1C1=NN(c2ccccc2)C(c2ccccc2)C1 (stereo not given) | 99.6% (active)
COc1ccc(C=NNC(=O)CN2CCCC2)cc1 | 3.93% (inactive)
CCOC(=O)c1ccc(NC(=O)c2nc[nH]c2C(=O)NC(Cc2ccccc2)C(=O)OC(C)(C)C)cc1 (stereo not given) | -22.8% (inactive)
CCOC1OC(C(N)=O)=CC(c2csc3ccccc23)C1CCCO (stereo not given) | -0.922% (inactive)
COC(=O)c1ccc(SCc2ccccc2)nc1 | 3.84% (inactive)
O=S(=O)(N=C(c1ccccc1Cl)N1CCOCC1)c1ccccc1 | -1.9% (inactive)
CC(C)C(NC(=O)c1ccc(Cl)cc1)C(=O)O (stereo not given) | 0.934% (inactive)
Cc1nnc(SCC2=C(C(=O)O)N3C(=O)C(NC(=O)Cn4nc(C)c(Cl)c4C)C3SC2)s1 (stereo not given) | 97.9% (active)
OCc1ccc(-c2ccccc2)c(-c2ccccc2)c1 | 89.2% (active)
O=C(ON=Cc1ccc(N2CCCCC2)c([N+](=O)[O-])c1)c1c(F)cccc1F | -5.14% (inactive)
CCc1ccc(NC(=O)c2ccc(Cn3cc([N+](=O)[O-])cn3)cc2)cc1 | 5.62% (inactive)
Cn1c(SCC(=O)NN=Cc2ccc([N+](=O)[O-])s2)nnc1-c1ccccc1 | 100% (active)
COc1cccc(C=NNc2cc(-n3nc(C)cc3-c3ccccc3)ncn2)c1O | 101% (active)
Cc1c(CN2CCC(CO)(CCOc3ccccc3)CC2)[nH]c2ccc(Cl)cc12 | 95.4% (active)
NC(=O)CC1NC(=O)C(CCC(=O)O)NC(=O)c2cc([N+](=O)[O-])cc(I)c2NCCCC(C(N)=O)NC1=O (stereo not given) | 5.02% (inactive)
Cc1cc(C)nc(N=C(N)Nc2ccc(SC(F)F)cc2)n1 | 20% (inactive)

SMILES | growth inhibition
CC(C)CC(=O)NC(=S)Nc1ccc(F)cc1F | 86.4% (active)
Cc1[nH]n(-c2cccc(Cl)c2)c(=O)c1-c1ccc(Cl)cc1 | 87.7% (active)
Cn1c2ccccc2c2cc(C=NNC(=O)c3ccc(N)cc3)ccc21 | -2.18% (inactive)
CSCc1cc(N(C)C)nc(SCc2ccc(Cl)cc2Cl)n1 | 63.4% (inactive)
CCc1ccc2c(c1)C1(NN=C(c3ccccc3)S1)C(=O)N2 (stereo not given) | 95.8% (active)
Cc1cc(C)n(C(=O)C(C#N)=NNc2cc(Cl)cc(Cl)c2)n1 | 99.7% (active)
Cc1ccc(-c2nc(C#N)c(NCCCn3ccnc3)o2)cc1 | -7.44% (inactive)
CC(=NNc1cccc(C(=O)O)c1)c1cc2ccccc2o1 | 5.08% (inactive)
OCc1nc(CO)n(Cc2ccccc2)n1 | 13.4% (inactive)
COc1ccc(C(=O)Nc2ccccc2C(=O)NN=Cc2ccccc2OC)cc1 | 10.4% (inactive)
CC(=NOC(=O)c1ccc(F)cc1)c1sc(-c2ccccc2)nc1C | -1.32% (inactive)
CC1CCCC(C)N1N=Cc1ccc([N+](=O)[O-])cc1 (stereo not given) | 18% (inactive)
O=C(NCc1ccc2c(c1)OCO2)c1c(-c2ccsc2)sc2ccccc12 | 13.5% (inactive)
Cc1nnc(SCC(=O)NC2CCCC2)s1 | -2.03% (inactive)
CC(C)(C=NO)/[N+]([O-])=C/c1ccco1 | 3.75% (inactive)
OCCC1CC(O)C(O)[C@]2(Cc3ccccc3O2)O1 (stereo not given in full) | -11.4% (inactive) and -1.82% (inactive) and 6.13% (inactive)
COC(=O)c1cc(OC)ccc1-c1ccc(OC)cc1 | 24.4% (inactive)
COc1cccc(C=NNC(=O)CSCC(=O)Nc2ccccc2)c1O | -4.58% (inactive)
Cc1cccc(CCN2C(Nc3ccccc3)=NCC2CC(C)C)c1 (stereo not given) | 2.11% (inactive)
Cc1ccc(C(=O)NCC(=O)NN=Cc2cccs2)cc1[N+](=O)[O-] | 4.96% (inactive)
CC(=NNC(=O)c1ccco1)c1ccc(NC(=O)C(F)(F)F)cc1 | 0.661% (inactive)
